From PubChem BioAssay
Activity calls are given as the source filed them. How the calls were made is not given here.

What follows are compounds tested on Aerobactin synthetase IucA (Klebsiella pneumoniae hvKP1) (assay: Biochemical IucA enzyme inhibition primary screen of the Spectrum library (AID 1346200;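 further: 100% = wells without compound and 0% = wells lacking enzyme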)). Details: malachite green pyrophosphate, A620, at 8 µM, hits give low values.
For COC(=O)C1[C@H]2C[C@H]3c4[nH]c5ccccc5c4CCN3C[C@@H]2CC[C@@H]1O (stereo not given in full), the activity remaining was 112% (inactive).
O=C1C(CCS(=O)c2ccccc2)C(=O)N(c2ccccc2)N1c1ccccc1 (stereo not given) was tested, and the activity remaining was 116% (inactive).
With CC1(C)CC[C@]2(C)CC[C@]3(C)C(=CCC4[C@@]5(C)CC[C@H](O)C(C)(C)C5CC[C@]43C)C2C1 (stereo not given in full) the activity remaining was 121% (inactive).
For O=C(O)/C=C/C=C/c1ccccc1, the activity remaining was 103% (inactive).
In the case of COc1cc(OC)c(-c2c(OC)cc(OC)cc2OC)c(OC)c1, the activity remaining was 106% (inactive).
For CCc1ccc(CCOc2ccc(CC3SC(=O)NC3=O)cc2)nc1 (stereo not given), the activity remaining was 120% (inactive).
With NC(=O)c1cc[n+](CC2=C(C(=O)O)N3C(=O)C(NC(=O)C(c4ccccc4)S(=O)(=O)[O-])C3SC2)cc1 (stereo not given) the activity remaining was 117% (inactive).
With CC(NCCC(c1ccccc1)c1ccccc1)c1ccccc1 (stereo not given) the activity remaining was 104% (inactive).
With CO[C@@]1(NC(=O)C(C(=O)O)c2ccc(O)cc2)C(=O)N2C(C(=O)O)=C(CSc3nnnn3C)CO[C@@H]21 (stereo not given in full) the activity remaining was 102% (inactive).
Cc1ccc(C)c(OCCCC(C)(C)C(=O)O)c1 was tested, and the activity remaining was 116% (inactive).
With OCCOCCN1CCN(C2=Nc3ccccc3Sc3ccccc32)CC1 the activity remaining was 105% (inactive).
For C=C[C@H]1CN2CC[C@H]1C[C@@H]2[C@H](O)c1ccnc2ccc(OC)cc12, the activity remaining was 112% (inactive).
In the case of COC1=CC(=O)C(C(=O)c2ccccc2)=CC1=O, the activity remaining was 93.6% (inactive).
With CCN(CCO)CCCC(C)Nc1ccnc2cc(Cl)ccc12 (stereo not given) the activity remaining was 109% (inactive).
In the case of NCCCC(O)(P(=O)(O)O)P(=O)(O)O, the activity remaining was 112% (inactive).
In the case of C=C(C)[C@H]1CC=C(C(=O)O)CC1, the activity remaining was 120% (inactive).
In the case of CC(=O)OCC(COC(C)=O)OC(C)=O, the activity remaining was 126% (inactive).
For FC(F)(F)C(Cl)Br (stereo not given), the activity remaining was 106% (inactive).
With C[C@]12CCC(=O)C=C1CCC1C2[C@@H](O)C[C@@]2(C)C1CC[C@]2(O)C(=O)COC(=O)CCC(=O)O (stereo not given in full) the activity remaining was 123% (inactive).
With Nc1ccc(S(=O)(=O)Nc2ccc(Cl)nn2)cc1 the activity remaining was 112% (inactive).
In the case of Cc1cccc(Nc2ccccc2C(=O)O)c1C, the activity remaining was 111% (inactive).
In the case of CN1CCC[C@H]1c1cccnc1, the activity remaining was 117% (inactive).
In the case of O[N+]1=CC=CCC1=S.On1ccccc1=S.[Zn], the activity remaining was 92.5% (inactive).
With CCc1cc(C(N)=S)ccn1 the activity remaining was 105% (inactive).
C#C[C@]1(O)CCC2C3CCC4=C(CCC(=O)C4)C3CC[C@@]21C (stereo not given in full) was tested, and the activity remaining was 109% (inactive).
CC(C)(C)NCC(O)COc1cccc2c1CCCC2=O (stereo not given) was tested, and the activity remaining was 91.1% (inactive).
For C[C@@H]1CC2C3C[C@H](F)C4=CC(=O)C=C[C@]4(C)[C@@]3(F)[C@@H](O)C[C@]2(C)[C@@]1(O)C(=O)COC(=O)C(C)(C)C (stereo not given in full), the activity remaining was 98.9% (inactive).
With COc1cc(C(=O)N2CCOCC2)cc(OC)c1OC the activity remaining was 111% (inactive).
With COc1ccc2c(c1)OC[C@@H](Cc1ccc(OC)c(OC)c1)[C@H]2O the activity remaining was 109% (inactive).
CO[C@H]1CC(O[C@@H]2/C(C)=C/C[C@@H]3C[C@@H](C[C@]4(CC[C@H](C)[C@@H](C5CCCCC5)O4)O3)OC(=O)[C@@H]3C=C(C)/C(=N/O)[C@H]4OC/C(=C\C=C\[C@@H]2C)[C@]43O)O[C@@H](C)C1O (stereo not given in full) was tested, and the activity remaining was 119% (inactive).
NS(=O)(=O)c1cc2c(cc1C(F)(F)F)NCNS2(=O)=O was tested, and the activity remaining was 107% (inactive).
For COc1ccc2c(c1OC)OC[C@@H](c1ccc(OC)c(OC)c1OC)C2, the activity remaining was 95.9% (inactive).
O=C(O)[C@H]1/C(=C/CO)O[C@@H]2CC(=O)N21 was tested, and the activity remaining was 112% (inactive).
For O=c1c2ccccc2oc2ccccc12, the activity remaining was 117% (inactive).
For COc1cc(O)c(C(=O)/C=C/c2ccccc2)c(OC)c1, the activity remaining was 119% (inactive).
CN(C)C(=O)Nc1ccc(Cl)c(Cl)c1 was tested, and the activity remaining was 109% (inactive).
For CC(C)N=C(N)/N=C(\N)Nc1ccc(Cl)cc1, the activity remaining was 102% (inactive).
With C[C@H]1COc2c(N3CCN(C)CC3)c(F)cc3c(=O)c(C(=O)O)cn1c23 the activity remaining was 113% (inactive).
In the case of CC(=O)NO, the activity remaining was 103% (inactive).
In the case of CC(=O)O[C@H]1C[C@@H](OC(C)=O)C(C)(C)C2C[C@@H](OC(C)=O)[C@]3(C)C([C@H](OC(C)=O)C[C@@]4(C)[C@H](c5ccoc5)OC(=O)[C@H]5O[C@]543)[C@]21C (stereo not given in full), the activity remaining was 104% (inactive).
